In PubChem BioAssay AID651734 (Southern Research Specialized Biocontainment Screening …, 2012):
Entries with a potency or affinity are not part of this list. Active and inactive are the calls of the source. How the calls were made is not given here.

experiment: VEEV TC-83 cytopathic effect inhibition, confirmation, cell-based, TC-83 strain, set 7 (AID 651734); details: VEEV TC-83 infected cells; series mostly up to 50 µM

For `COc1ccc(CNc2nc(=O)c3cccnc3s2)cc1`, which outcome is on record?
The outcome was “inactive”.

With `CCN1CCN(C2c3ncccc3C(=O)N2c2ccccc2)CC1` (centres undefined) as the compound, how does the outcome read?
Its outcome is “inactive”.

With `CCN1CCN(Cc2nc3ccc(-c4ccccn4)cc3c(=O)n2-c2ccccc2)CC1` as the compound, how does the outcome read?
Its outcome is “inactive”.

For `COc1ccc(Nc2nc(=O)c3cccnc3s2)cc1`, which outcome is on record?
Its outcome is “inactive”.
